# Results: PMC7862700, “An all-to-all approach to the identification of sequence-specific readers for epigenetic DNA modifications on cytosine”
# Key:
# Assay in all cases: DAPPL (digital affinity profiling via proximity ligation, sequencing); 10 mM Tris-HCl pH 7.5, 50 mM NaCl, 1 mM DTT, 4% glycerol, room temperature, 30 min; GST-TFs on glutathione beads, 16-mer random dsDNA library, 0.1% formaldehyde crosslink after washing; high values mean tight binding
# FLI1 = molecular target: T1, FLI1 (Homo sapiens, UniProt Q01543 1-452); details: protein: recombinant; tags: N-terminal GST; dsDNA, one strand shown
# T1 sequence: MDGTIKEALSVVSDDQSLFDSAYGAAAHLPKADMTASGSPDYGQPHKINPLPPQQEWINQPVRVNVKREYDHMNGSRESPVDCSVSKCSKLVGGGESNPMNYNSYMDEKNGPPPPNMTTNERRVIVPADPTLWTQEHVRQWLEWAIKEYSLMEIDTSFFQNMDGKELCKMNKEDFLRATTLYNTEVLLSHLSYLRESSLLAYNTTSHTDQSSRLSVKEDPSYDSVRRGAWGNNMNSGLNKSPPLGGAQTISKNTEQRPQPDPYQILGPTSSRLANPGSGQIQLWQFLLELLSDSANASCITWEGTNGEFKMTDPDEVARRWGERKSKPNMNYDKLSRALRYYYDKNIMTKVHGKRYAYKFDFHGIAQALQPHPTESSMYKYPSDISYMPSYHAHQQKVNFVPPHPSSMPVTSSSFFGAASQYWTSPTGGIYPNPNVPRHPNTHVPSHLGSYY
# Outline: (§1)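 A tag-only sample was pooled with DNA-barcoded human transcription factors that had been expressed in yeast as GST fusions and captured on glutathione beads. The pools were incubated for 30 min at room temperature with 200 nmole of a random double-stranded 16-mer DNA library in Tris/NaCl/DTT/glycerol buffer, then washed, crosslinked with 0.1% formaldehyde, proximity-ligated (BsaI/T4 ligase, 1 h, 37 °C), PCR-amplified and sequenced on an Illumina NextSeq500. Binding signal is each hexamer's read frequency for a factor divided by its frequency for the tag-only sample.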
# ELK1 = molecular target: T2, ELK1 (Homo sapiens, UniProt P19419 1-428); details: protein: recombinant; tags: N-terminal GST; dsDNA, one strand shown
# T2 sequence: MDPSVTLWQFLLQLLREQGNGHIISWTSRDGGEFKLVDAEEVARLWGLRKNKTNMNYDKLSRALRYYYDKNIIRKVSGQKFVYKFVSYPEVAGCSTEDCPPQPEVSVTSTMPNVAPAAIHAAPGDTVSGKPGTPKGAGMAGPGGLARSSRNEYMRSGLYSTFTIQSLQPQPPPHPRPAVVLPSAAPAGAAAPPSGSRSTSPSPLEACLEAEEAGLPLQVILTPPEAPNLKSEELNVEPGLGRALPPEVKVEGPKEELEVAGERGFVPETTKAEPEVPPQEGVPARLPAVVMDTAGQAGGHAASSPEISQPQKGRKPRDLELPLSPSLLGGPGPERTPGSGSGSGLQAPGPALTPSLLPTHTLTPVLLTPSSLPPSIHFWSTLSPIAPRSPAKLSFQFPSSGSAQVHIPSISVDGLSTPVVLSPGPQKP
# Outline: as §1
# GABPA = molecular target: T3, GABPA (Homo sapiens, UniProt Q06546 1-454); details: protein: recombinant; tags: N-terminal GST; dsDNA, one strand shown
# T3 sequence: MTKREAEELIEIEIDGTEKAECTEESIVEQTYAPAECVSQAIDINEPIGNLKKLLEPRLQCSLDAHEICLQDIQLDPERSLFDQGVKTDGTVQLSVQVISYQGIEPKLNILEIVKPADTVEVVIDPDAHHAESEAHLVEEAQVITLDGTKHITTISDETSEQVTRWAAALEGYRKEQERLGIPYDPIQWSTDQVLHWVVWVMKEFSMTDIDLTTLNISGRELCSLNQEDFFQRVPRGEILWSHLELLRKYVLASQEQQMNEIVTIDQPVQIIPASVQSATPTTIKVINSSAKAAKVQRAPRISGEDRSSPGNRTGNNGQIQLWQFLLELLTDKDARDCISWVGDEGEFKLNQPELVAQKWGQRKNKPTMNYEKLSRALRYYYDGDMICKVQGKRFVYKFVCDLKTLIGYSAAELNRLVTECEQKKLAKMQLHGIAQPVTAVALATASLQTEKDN
# Outline: as §1
# ELF1 = ELF1 (Homo sapiens, UniProt P32519 1-619); details: protein: recombinant; tags: N-terminal GST; dsDNA, one strand shown
# Outline: as §1
# EHF = molecular target: T4, EHF (Homo sapiens, UniProt Q9NZC4 1-300); details: protein: recombinant; tags: N-terminal GST; dsDNA, one strand shown
# T4 sequence: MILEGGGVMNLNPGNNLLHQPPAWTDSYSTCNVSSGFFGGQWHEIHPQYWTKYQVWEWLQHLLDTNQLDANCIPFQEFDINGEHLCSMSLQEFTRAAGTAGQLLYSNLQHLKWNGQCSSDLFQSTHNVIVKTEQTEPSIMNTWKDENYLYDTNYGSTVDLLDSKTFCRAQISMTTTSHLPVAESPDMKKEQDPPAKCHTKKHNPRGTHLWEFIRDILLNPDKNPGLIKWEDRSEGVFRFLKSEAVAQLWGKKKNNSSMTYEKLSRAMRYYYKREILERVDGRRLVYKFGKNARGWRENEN
# Outline: as §1
# SPI1 = SPI1 (Homo sapiens, UniProt P17947 1-270); details: protein: recombinant; tags: N-terminal GST; dsDNA, one strand shown
# Outline: as §1
# SPIB = SPIB (Homo sapiens, UniProt Q01892 1-262); details: protein: recombinant; tags: N-terminal GST; dsDNA, one strand shown
# Outline: as §1
# FEV = molecular target: T5, FEV (Homo sapiens, UniProt Q99581 1-238); details: protein: recombinant; tags: N-terminal GST; dsDNA, one strand shown
# T5 sequence: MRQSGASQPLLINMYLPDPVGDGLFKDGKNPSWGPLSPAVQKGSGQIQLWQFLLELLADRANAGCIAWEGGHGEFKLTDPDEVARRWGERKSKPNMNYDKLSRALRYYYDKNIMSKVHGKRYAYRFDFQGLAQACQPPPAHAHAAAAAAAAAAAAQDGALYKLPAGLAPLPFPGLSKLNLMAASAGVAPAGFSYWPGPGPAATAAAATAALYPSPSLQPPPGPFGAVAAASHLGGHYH
# Outline: as §1
# ETV5 = ETV5 (Homo sapiens, UniProt P41161 1-510); details: protein: recombinant; tags: N-terminal GST; dsDNA, one strand shown
# Outline: as §1
# HSF1 = HSF1 (Homo sapiens, UniProt Q00613 1-529); details: protein: recombinant; tags: N-terminal GST; chain copies: 3; dsDNA, one strand shown
# Outline: as §1
# ELF4 = ELF4 (Homo sapiens, UniProt Q99607 1-663); details: protein: recombinant; tags: N-terminal GST; dsDNA, one strand shown
# Outline: as §1
# ELK4 = molecular target: T6, ELK4 (Homo sapiens, UniProt P28324-2 1-405); details: protein: recombinant; tags: N-terminal GST; dsDNA, one strand shown
# T6 sequence: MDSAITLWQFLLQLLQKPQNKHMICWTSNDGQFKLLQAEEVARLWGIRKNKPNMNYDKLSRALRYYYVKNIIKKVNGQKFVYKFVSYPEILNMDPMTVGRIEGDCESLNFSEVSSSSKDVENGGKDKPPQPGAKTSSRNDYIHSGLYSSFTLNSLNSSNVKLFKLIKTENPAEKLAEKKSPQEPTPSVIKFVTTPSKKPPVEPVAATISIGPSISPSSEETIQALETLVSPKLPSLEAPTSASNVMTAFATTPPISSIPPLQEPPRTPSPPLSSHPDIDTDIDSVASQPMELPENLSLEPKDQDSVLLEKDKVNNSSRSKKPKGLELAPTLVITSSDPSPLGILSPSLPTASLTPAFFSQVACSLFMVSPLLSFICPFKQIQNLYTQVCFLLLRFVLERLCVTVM
# Outline: as §1
# ETV2 = molecular target: T7, ETV2 (Homo sapiens, UniProt O00321 1-342); details: protein: recombinant; tags: N-terminal GST; dsDNA, one strand shown
# T7 sequence: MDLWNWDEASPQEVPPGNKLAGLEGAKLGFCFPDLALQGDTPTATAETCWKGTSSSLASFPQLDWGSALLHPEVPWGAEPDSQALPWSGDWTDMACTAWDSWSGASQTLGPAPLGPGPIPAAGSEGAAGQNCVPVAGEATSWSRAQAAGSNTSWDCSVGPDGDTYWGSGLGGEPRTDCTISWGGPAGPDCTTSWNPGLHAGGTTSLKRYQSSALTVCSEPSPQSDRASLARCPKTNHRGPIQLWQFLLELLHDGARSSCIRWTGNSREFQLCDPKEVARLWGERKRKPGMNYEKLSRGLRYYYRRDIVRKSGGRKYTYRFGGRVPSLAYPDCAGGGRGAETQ
# Outline: as §1
# CRX = CRX (Homo sapiens, UniProt O43186 1-299); details: protein: recombinant; tags: N-terminal GST; dsDNA, one strand shown
# Outline: as §1
# ETV1 = ETV1 (Homo sapiens, UniProt P50549 1-477); details: protein: recombinant; tags: N-terminal GST; dsDNA, one strand shown
# Outline: as §1
# CRX, sequence (O43186 whole entry): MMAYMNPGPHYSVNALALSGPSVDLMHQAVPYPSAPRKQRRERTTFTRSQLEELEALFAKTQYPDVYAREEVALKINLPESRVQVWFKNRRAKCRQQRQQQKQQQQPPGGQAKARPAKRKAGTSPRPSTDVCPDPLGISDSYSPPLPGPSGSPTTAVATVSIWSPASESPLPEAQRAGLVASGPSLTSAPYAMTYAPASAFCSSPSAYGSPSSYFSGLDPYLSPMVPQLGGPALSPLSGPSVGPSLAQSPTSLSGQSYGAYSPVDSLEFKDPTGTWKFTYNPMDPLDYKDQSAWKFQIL
# ETV5, sequence (P41161 whole entry): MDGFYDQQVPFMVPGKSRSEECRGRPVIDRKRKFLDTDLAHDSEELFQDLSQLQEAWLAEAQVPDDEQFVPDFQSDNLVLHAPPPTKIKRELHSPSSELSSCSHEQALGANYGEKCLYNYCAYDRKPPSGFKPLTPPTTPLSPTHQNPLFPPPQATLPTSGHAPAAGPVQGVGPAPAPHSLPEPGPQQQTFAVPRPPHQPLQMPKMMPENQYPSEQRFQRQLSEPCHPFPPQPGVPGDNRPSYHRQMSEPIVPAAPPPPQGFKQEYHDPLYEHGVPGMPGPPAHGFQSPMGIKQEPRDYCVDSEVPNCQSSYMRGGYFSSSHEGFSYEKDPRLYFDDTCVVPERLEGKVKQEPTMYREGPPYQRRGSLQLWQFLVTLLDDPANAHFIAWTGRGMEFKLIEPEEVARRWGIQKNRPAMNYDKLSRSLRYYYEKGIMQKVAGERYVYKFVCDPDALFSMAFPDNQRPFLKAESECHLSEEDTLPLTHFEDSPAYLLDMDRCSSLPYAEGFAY
# ETV1, sequence (P50549 whole entry): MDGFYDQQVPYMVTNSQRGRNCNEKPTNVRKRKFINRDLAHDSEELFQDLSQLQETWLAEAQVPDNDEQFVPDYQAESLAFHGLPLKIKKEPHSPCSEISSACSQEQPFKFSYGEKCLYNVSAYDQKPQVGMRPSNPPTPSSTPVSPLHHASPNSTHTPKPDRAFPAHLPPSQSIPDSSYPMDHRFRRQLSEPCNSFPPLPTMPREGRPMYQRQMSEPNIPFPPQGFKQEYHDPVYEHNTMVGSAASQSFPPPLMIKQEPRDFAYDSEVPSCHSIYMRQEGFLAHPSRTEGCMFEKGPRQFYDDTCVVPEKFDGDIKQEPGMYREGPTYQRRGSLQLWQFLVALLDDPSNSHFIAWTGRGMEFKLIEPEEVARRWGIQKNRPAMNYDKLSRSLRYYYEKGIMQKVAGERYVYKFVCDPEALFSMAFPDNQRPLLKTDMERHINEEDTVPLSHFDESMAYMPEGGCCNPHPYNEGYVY
# HSF1, sequence (Q00613 whole entry): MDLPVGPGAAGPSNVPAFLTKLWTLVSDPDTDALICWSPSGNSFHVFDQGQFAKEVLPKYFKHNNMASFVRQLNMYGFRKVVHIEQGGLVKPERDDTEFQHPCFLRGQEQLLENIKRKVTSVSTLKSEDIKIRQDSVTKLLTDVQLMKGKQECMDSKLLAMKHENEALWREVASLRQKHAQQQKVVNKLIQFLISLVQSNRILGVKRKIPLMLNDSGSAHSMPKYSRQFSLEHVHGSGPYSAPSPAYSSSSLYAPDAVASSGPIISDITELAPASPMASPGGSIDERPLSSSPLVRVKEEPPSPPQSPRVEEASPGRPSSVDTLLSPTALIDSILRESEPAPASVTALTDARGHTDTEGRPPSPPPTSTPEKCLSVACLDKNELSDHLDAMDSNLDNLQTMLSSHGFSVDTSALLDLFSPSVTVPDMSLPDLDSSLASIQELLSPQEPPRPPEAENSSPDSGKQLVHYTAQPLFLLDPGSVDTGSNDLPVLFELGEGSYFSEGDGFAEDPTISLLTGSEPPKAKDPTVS
# ELF1, sequence (P32519 whole entry): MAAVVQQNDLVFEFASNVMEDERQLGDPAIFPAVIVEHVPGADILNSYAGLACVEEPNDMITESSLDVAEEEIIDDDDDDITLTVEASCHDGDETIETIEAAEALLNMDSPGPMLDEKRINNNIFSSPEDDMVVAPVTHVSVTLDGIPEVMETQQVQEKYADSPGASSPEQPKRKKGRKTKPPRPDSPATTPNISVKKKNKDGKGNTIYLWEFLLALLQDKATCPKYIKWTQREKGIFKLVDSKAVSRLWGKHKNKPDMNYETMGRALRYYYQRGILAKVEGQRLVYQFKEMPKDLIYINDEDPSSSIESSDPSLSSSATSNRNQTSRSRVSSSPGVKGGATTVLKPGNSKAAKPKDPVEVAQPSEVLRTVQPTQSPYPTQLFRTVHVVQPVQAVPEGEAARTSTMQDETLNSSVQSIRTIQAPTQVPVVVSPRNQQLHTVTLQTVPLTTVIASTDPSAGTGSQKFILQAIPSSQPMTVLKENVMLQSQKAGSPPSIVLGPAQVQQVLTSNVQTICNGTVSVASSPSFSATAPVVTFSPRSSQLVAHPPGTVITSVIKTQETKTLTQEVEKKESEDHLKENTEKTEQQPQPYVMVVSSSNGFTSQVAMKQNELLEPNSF
# SPIB, sequence (Q01892 whole entry): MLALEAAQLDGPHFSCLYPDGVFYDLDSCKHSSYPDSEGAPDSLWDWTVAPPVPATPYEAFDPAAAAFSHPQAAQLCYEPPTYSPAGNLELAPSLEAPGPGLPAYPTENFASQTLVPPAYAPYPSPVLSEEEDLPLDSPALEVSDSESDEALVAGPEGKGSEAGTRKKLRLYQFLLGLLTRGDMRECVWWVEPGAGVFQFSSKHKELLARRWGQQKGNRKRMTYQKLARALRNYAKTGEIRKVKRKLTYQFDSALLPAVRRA
# ELF4, sequence (Q99607 whole entry): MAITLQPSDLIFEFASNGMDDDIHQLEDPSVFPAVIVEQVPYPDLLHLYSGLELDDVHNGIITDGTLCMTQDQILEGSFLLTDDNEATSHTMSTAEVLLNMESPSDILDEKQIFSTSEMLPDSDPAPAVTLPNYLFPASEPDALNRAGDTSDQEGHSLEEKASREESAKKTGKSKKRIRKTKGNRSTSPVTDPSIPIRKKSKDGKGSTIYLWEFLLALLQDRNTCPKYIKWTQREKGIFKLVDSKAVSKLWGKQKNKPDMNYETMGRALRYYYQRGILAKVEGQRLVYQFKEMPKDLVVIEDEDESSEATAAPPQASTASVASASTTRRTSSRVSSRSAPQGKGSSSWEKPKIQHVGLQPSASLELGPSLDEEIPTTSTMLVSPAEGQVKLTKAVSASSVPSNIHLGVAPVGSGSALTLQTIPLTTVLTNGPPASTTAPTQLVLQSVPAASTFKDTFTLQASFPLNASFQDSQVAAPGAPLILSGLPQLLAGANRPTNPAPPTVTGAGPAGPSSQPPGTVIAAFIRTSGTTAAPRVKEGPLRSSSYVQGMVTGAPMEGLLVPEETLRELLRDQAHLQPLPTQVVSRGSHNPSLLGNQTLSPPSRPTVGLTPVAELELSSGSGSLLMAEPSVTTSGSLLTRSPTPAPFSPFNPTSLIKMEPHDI
sequence,measurement,setting,value
AGATAA,binding signal,FLI1,"1.09 fold enrichment (6-mer frequency, TF over GST control)"
same,binding signal,ELK1,"1.07 fold enrichment (6-mer frequency, TF over GST control)"
same,binding signal,GABPA,"1.09 fold enrichment (6-mer frequency, TF over GST control)"
same,binding signal,ELF1,"1.01 fold enrichment (6-mer frequency, TF over GST control)"
same,binding signal,EHF,"1.03 fold enrichment (6-mer frequency, TF over GST control)"
same,binding signal,SPI1,"1.01 fold enrichment (6-mer frequency, TF over GST control)"
same,binding signal,SPIB,"1.12 fold enrichment (6-mer frequency, TF over GST control)"
same,binding signal,FEV,"1.01 fold enrichment (6-mer frequency, TF over GST control)"
same,binding signal,ETV5,"1.01 fold enrichment (6-mer frequency, TF over GST control)"
same,binding signal,HSF1,"1.68 fold enrichment (6-mer frequency, TF over GST control)"
same,binding signal,ELF4,"1.09 fold enrichment (6-mer frequency, TF over GST control)"
same,binding signal,ELK4,"1.08 fold enrichment (6-mer frequency, TF over GST control)"
same,binding signal,ETV2,"1.17 fold enrichment (6-mer frequency, TF over GST control)"
same,binding signal,CRX,"2 fold enrichment (6-mer frequency, TF over GST control)"
same,binding signal,ETV1,"1.04 fold enrichment (6-mer frequency, TF over GST control)"
